# Records with an inconclusive call do not appear. Entries that show only a call come without a potency. The source made the active and inactive calls. Unless noted, calls follow the shape of the full dose curve.
# Key:
# [1] = Nuclear factor erythroid 2-related factor 2/antioxidant responsive element (Nrf2/ARE) small molecule agonists: qHTS cell viability counter screen in human keratinocytes (AID 1919968; active = well fitted curve in the direction sought with a large enough effect in the repeat runs; an effect the other way counts as inactive or inconclusive; also: nearly all actives have a fitted effect of over 55% in size)
# How it was run: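 CellTiter-Fluor fluorescence, read 1 h after reagent, gave viability in the same wells as the ARE-luciferase assay. KeratinoSens cells (1,500/well) had 23 h compound exposure at 37 C/5% CO2 following 5 h plating.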
# [2] = Nuclear factor erythroid 2-related factor 2/antioxidant responsive element (Nrf2/ARE) small molecule agonists: luciferase reporter gene qHTS assay in human keratinocytes (AID 1919969); also: nearly all actives have a fitted effect of over 35% in size; also: potency is read from the fitted curve at half-maximal effect
# [3] = biological target: Gonadotropin-releasing hormone receptor (Homo sapiens) (UniProt P30968); test: Human gonadotropin-releasing hormone receptor (GnRHR) small molecule agonists, calcium flux assay in GnRHR-HEK293 cells (AID 1920063); also: nearly all actives have a fitted effect of over 35% in size
# How it was run: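 Agonist mode: compounds at 15 concentrations, in triplicate, went onto calcium dye-loaded GnRHR-HEK293 cells. Intracellular calcium was then followed as 480/540 nm fluorescence at 1 s intervals over 3 min.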
# [4] = biological target: KiSS-1 receptor (Homo sapiens) (UniProt Q969F8); test: Human kisspeptin (KISS1R) small molecule agonists, calcium flux assay in KISS1R-HEK293 cells (AID 1920064; active = well fitted curve in the direction sought with a large enough effect in the repeat runs; an effect the other way counts as inactive or inconclusive)
# How it was run: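 Agonist mode: intracellular calcium rise tracked at 1 s intervals over 3 min (480/540 nm) immediately after compound addition to dye-loaded KISS1R-HEK293 stable cells. Each compound tested at 15 concentrations in triplicate.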
# [5] = G protein-coupled receptor (GPCR) small molecule agonists, calcium flux assay: HEK293 wild type cell line counter screen (AID 1920065)
# How it was run: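 Calcium flux counter screen: compound added in agonist mode at 15 concentrations in triplicate to dye-loaded parental HEK293 cells. Fluorescence (480/540) read kinetically for 3 min; ATP served as positive control.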
# [6] = p53 small molecule agonists, cell-based qHTS assay with rat liver microsomes (AID 1963578)
# How it was run: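 Compound in DMSO added to p53RE-bla cells 5 h post-plating; rat microsomes/NADPH 0.5 mg/mL final; 16 h, 37 C; LiveBLAzer 2 h RT.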
# [7] = p53 small molecule agonists, cell-based qHTS assay with human liver microsomes: qHTS cell viability counter screen (AID 1963579); also: nearly all actives have a fitted effect of over 45% in size
# How it was run: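 HLM-supplemented (0.5 mg/mL final) and NADPH-supplemented (0.5 mg/mL final) p53RE-bla cultures, 4,000 cells per well, were dosed with compounds in DMSO for 16 h at 37 C; luminescent ATP detection (CellTiter-Glo, 30 min, room temperature) quantified surviving cells.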
# [8] = p53 small molecule agonists, cell-based qHTS assay with rat liver microsomes: qHTS cell viability counter screen (AID 1963580); also: nearly all actives have a fitted effect of over 45% in size
# How it was run: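 Cytotoxicity counter screen: intracellular ATP read by CellTiter-Glo luminescence in the p53 reporter wells. HCT-116 p53RE-bla cells were treated for 16 h at 37 C alongside rat liver microsomes and NADPH, each 0.5 mg/mL final.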
# [9] = p53 small molecule agonists, cell-based qHTS assay: qHTS cell viability counter screen (AID 1963581); also: nearly all actives have a fitted effect of over 45% in size
# How it was run: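 Counter screen read by CellTiter-Glo luminescence (ATP content, 30 min at room temperature), run in the same wells as the beta-lactamase reporter read. HCT-116 p53RE-bla cells saw compounds for 16 h at 37 C.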
# [10] = biological target: 5-hydroxytryptamine receptor 2A (Homo sapiens) (UniProt P28223); test: 5-hydroxytryptamine receptor 2A (HTR2A) small molecule antagonists, cell-based qHTS assay (AID 1963586); also: nearly all actives have a fitted effect of over 45% in size
# How it was run: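 CHO cells stably expressing human HTR2A were plated for 18 h at 37 C, then loaded with calcium dye for 1 h. Compounds were preincubated 5 min at room temperature before DOI (4 nM solution) was added. Kinetic fluorescence was read for 3 min.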
# [11] = biological target: 5-hydroxytryptamine receptor 2A (Homo sapiens) (UniProt P28223); test: 5-hydroxytryptamine receptor 2A (HTR2A) small molecule agonists, cell-based qHTS assay (AID 1963587); also: nearly all actives have a fitted effect of over 30% in size
# How it was run: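 Kinetic calcium-flux fluorescence (2 min, 1 sec intervals) after compound addition in agonist mode. HTR2A-CHO cells were cultured 18 h, then dye-loaded 1 h at 37 C.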
# [12] = biological target: Muscarinic acetylcholine receptor M1 (Homo sapiens) (UniProt P11229); test: Cholinergic receptor muscarinic 1 (CHRM1) small molecule antagonists, cell-based qHTS assay (AID 1963588); also: nearly all actives have a fitted effect of over 40% in size
# How it was run: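 Compounds were tested at 15 concentrations in three independent runs. Dye-loaded CHRM1-CHO cells were exposed 5 min at room temperature before stimulation by acetylcholine added at 50nM. Intracellular calcium was read kinetically on FDSS for 3 min.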
# [13] = biological target: Muscarinic acetylcholine receptor M1 (Homo sapiens) (UniProt P11229); test: Cholinergic receptor muscarinic 1 (CHRM1) small molecule agonists, cell-based qHTS assay (AID 1963589); also: nearly all actives have a fitted effect of over 35% in size
# How it was run: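 Agonist-mode calcium-flux screen: compounds at 15 concentrations, three independent runs, were pin-transferred onto dye-loaded human CHRM1-CHO cells. Fluorescence was then recorded kinetically every second over minutes.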
# [14] = cAMP Responsive Elements (CRE) small molecule agonists, cell-based qHTS assay (AID 1963590)
# How it was run: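 Agonist mode: compound added to CRE-bla HEK 293T cells (2,000/well, 18 h after plating) for 3 h at 37 C/5% CO2. Reporter activity detected via FRET beta-lactamase substrate, 2 h room-temperature loading.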
# [15] = cAMP Responsive Elements (CRE) small molecule antagonists, cell-based qHTS assay (AID 1963591; active = well fitted inhibition curve with a large enough effect in the signal ratio in the repeat runs, not every such curve was filed as active; the % refers to the signal ratio)
# How it was run: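 Antagonist mode: compounds are added alongside the adenylyl cyclase activator NKH477 (0.25 uM final) to CRE-bla HEK293T cells for 3 h. LiveBLAzer FRET substrate, 2 h at room temperature, reports bla expression.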
# [16] = biological target: Beta-2 adrenergic receptor (Homo sapiens) (UniProt P07550); test: Adrenergic beta2 receptor (ADRB2) small molecule antagonists, cell-based qHTS assay (AID 1963592); also: series mostly up to about 92 µM; nearly all actives have a fitted effect of over 50% in size
# How it was run: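 Assay format: CHO-ADRB2 cells, 18-20hr seeding at 37C/5% CO2, then compound plus 1nM isoproterenol agonist mix for 0.5hr RT. Homogeneous time-resolved fluorescence cAMP detection after 1hr, expressed as 665/615 nm ratio.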
# [17] = biological target: D(2) dopamine receptor (Homo sapiens) (UniProt P14416); test: Dopamine D2 receptor (DRD2) small molecule agonists, cell-based qHTS assay (AID 1963594); also: nearly all actives have a fitted effect of over 35% in size
# How it was run: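 cAMP accumulation in DRD2-HEK293 cells measured by HTRF after 1 h detection; compounds added 10 min before NKH477 (200nM […]) forskolin-analogue stimulation, 30 min at room temperature, with Ro20-1724 present at 0.1 mM final.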
# [18] = biological target: D(2) dopamine receptor (Homo sapiens) (UniProt P14416); test: Dopamine D2 receptor (DRD2) small molecule antagonists, cell-based qHTS assay (AID 1963595; active = well fitted inhibition curve with a large enough effect in the signal ratio in the repeat runs, with a control signal flat; the % refers to the signal ratio)
# How it was run: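 HEK293 cells stably expressing DRD2, preincubated with 0.1 mM Ro20-1724 and compounds 10 min, were stimulated with 200 nM NKH477 plus 12 nM quinpirole for 30 min at room temperature; cAMP measured by HTRF (665/620 nm).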
# [19] = biological target: Beta-2 adrenergic receptor (Homo sapiens) (UniProt P07550); test: Adrenergic beta2 receptor (ADRB2) small molecule agonists, cell-based qHTS assay (AID 1963593);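 also: CHO cells stably overexpressing human ADRB2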
# How it was run: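 CHO cells stably over-expressing ADRB2 were plated overnight at 37C, then dosed with compounds plus a stimulation mix containing 100uM IBMX and 25uM Ro-20-1724 for 0.5hr at room temperature. cAMP was measured by HTRF competition, 1hr.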
# [20] = p53 small molecule agonists, cell-based qHTS assay (AID 1963582; active = well fitted activation curve with a large enough effect in the signal ratio in the repeat runs, not every such curve was filed as active; the % refers to the signal ratio)
# How it was run: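 Read-out is beta-lactamase FRET fluorescence after 2 h at room temperature with LiveBLAzer B/G substrate. p53 response element-bla cells were treated 16 h at 37 C with compounds in DMSO, added 5 h after seeding.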
# Chain of 5-hydroxytryptamine receptor 2A (Homo sapiens) (P28223 whole entry, looked up): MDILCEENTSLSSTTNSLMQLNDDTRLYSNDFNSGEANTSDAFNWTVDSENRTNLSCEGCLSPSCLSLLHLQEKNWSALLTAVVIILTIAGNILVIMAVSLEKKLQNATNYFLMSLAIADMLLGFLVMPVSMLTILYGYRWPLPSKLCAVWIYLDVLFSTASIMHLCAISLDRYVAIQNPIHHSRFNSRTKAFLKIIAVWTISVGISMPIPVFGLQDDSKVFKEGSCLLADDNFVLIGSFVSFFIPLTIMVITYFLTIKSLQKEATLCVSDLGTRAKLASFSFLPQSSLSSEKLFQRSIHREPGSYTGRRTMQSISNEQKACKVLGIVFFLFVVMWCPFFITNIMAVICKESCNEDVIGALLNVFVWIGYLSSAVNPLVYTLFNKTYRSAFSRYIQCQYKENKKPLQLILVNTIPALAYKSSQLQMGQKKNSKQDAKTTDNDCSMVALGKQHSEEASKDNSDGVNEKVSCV
# Chain of Muscarinic acetylcholine receptor M1 (Homo sapiens) (P11229 whole entry, looked up): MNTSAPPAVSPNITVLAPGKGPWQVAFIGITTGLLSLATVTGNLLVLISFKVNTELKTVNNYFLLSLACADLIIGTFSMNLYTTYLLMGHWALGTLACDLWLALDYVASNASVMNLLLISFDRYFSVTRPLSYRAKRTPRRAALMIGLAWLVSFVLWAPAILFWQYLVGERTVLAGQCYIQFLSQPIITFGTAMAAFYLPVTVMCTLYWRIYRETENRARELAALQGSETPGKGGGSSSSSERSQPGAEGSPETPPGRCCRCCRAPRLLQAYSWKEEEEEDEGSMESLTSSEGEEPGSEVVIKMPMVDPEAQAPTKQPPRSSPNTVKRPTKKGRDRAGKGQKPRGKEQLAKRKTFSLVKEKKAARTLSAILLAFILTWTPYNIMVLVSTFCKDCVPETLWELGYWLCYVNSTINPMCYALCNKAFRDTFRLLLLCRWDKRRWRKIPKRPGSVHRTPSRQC
# Chain of D(2) dopamine receptor (Homo sapiens) (P14416 whole entry, looked up): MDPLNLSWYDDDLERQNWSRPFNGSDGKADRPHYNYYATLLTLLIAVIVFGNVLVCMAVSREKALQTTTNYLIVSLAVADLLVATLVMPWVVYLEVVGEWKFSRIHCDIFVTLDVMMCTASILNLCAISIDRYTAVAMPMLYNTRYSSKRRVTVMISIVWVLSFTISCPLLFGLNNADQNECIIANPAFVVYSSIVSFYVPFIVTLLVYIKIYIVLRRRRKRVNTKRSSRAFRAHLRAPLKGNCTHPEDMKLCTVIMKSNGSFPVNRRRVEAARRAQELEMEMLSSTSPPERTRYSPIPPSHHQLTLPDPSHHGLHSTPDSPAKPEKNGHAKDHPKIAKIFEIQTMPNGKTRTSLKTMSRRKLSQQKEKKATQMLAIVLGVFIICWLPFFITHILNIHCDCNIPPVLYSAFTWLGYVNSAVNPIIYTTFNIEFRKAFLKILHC
# Chain of KiSS-1 receptor (Homo sapiens) (Q969F8 whole entry, looked up): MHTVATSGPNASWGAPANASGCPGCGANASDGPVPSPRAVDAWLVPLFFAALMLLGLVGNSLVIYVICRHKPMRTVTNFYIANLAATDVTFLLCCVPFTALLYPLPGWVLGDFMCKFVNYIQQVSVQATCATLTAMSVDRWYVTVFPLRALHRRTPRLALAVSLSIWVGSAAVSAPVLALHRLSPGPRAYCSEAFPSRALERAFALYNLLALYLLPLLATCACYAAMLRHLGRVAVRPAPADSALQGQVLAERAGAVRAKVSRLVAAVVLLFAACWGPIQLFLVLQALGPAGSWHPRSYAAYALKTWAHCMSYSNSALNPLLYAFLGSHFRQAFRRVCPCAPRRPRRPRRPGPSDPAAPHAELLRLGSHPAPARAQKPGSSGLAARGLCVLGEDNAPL
# Chain of Gonadotropin-releasing hormone receptor (Homo sapiens) (P30968 whole entry, looked up): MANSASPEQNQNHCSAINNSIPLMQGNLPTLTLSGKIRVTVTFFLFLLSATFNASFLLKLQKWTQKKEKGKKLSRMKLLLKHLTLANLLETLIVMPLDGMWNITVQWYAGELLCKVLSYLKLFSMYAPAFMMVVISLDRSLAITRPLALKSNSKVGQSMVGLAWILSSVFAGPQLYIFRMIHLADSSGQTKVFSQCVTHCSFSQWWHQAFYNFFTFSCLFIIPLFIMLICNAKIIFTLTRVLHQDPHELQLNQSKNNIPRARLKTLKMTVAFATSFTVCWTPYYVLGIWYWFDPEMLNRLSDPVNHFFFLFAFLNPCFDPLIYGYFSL
# Chain of Beta-2 adrenergic receptor (Homo sapiens) (P07550 whole entry, looked up): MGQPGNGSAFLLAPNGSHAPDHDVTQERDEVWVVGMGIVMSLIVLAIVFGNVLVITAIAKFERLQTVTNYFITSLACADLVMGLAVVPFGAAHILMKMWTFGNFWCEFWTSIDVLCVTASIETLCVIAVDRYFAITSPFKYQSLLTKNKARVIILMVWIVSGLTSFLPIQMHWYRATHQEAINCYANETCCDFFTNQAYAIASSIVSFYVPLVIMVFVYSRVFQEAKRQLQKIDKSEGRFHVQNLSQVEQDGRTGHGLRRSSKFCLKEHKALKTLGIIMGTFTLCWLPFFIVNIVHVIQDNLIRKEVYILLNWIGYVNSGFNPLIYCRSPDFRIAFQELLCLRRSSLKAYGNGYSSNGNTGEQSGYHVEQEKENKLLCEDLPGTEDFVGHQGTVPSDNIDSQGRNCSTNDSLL
SMILES,Potency [1],Potency [2],Potency [3],Potency [4],Potency [5],Potency [6],Potency [7],Potency [8],Potency [9],Potency [10],Potency [11],Potency [12],Potency [13],Potency [14],Potency [15],Potency [16],Potency [17],Potency [18],Potency [19],Potency [20]
CC1CCC(C(C)(C)S)C(=O)C1 (stereo not drawn),inactive,inactive,inactive,inactive,inactive,inactive,inactive,inactive,inactive,inactive,inactive,inactive,inactive,inactive,inactive,inactive,inactive,inactive,,
O=C1OC(CN2CCOCC2)CN1/N=C/c1ccc([N+](=O)[O-])o1 (stereo not drawn),inactive,inactive,inactive,inactive,inactive,inactive,inactive,inactive,inactive,inactive,inactive,inactive,inactive,inactive,inactive,inactive,,inactive,inactive,
CCCCc1ncc(/C=C(\Cc2cccs2)C(=O)O)n1Cc1ccc(C(=O)O)cc1,inactive,inactive,inactive,inactive,inactive,inactive,inactive,inactive,inactive,inactive,inactive,inactive,inactive,inactive,inactive,inactive,inactive,inactive,inactive,inactive
CC1=CCC(C(C)(C)O)CC1 (stereo not drawn),inactive,inactive,inactive,inactive,inactive,inactive,inactive,inactive,,inactive,inactive,inactive,inactive,inactive,inactive,inactive,inactive,inactive,inactive,inactive
COc1ccc(Cl)cc1C,inactive,inactive,inactive,inactive,inactive,inactive,inactive,inactive,inactive,inactive,inactive,inactive,inactive,inactive,inactive,inactive,inactive,inactive,,inactive
O=C(O)c1cc2ccccc2nc1C(=O)O,inactive,17.2 µM (active),inactive,inactive,inactive,inactive,inactive,inactive,inactive,,inactive,inactive,inactive,inactive,inactive,inactive,inactive,inactive,,inactive
CCCCC1CCC(O)CC1 (stereo not drawn),inactive,inactive,inactive,inactive,inactive,inactive,inactive,inactive,inactive,inactive,inactive,inactive,,inactive,inactive,inactive,inactive,inactive,inactive,inactive
C=COCCCC,inactive,inactive,inactive,inactive,inactive,inactive,inactive,inactive,inactive,inactive,,inactive,inactive,inactive,inactive,inactive,inactive,inactive,inactive,inactive
CCCCCCCC(OC)OC,inactive,inactive,inactive,inactive,inactive,inactive,inactive,inactive,inactive,inactive,inactive,inactive,inactive,inactive,inactive,inactive,inactive,inactive,inactive,inactive
CCOC(=S)SSC(=S)OCC,inactive,68.6 µM (active),inactive,inactive,inactive,inactive,inactive,inactive,inactive,inactive,inactive,,inactive,inactive,inactive,inactive,inactive,inactive,inactive,inactive
CCC(C)(C)C1CCC(=O)CC1,inactive,inactive,inactive,inactive,inactive,inactive,inactive,inactive,inactive,inactive,,inactive,inactive,inactive,inactive,,inactive,inactive,inactive,inactive
CC(=O)O[C@]1(C(C)=O)CC[C@H]2[C@@H]3C=C(C)C4=CC(=O)CC[C@]4(C)[C@H]3CC[C@@]21C,inactive,inactive,inactive,inactive,inactive,inactive,inactive,inactive,inactive,,,,,,,inactive,inactive,inactive,inactive,inactive
O=S(=O)(O)CO,inactive,inactive,inactive,inactive,inactive,inactive,inactive,inactive,,inactive,inactive,inactive,inactive,inactive,inactive,inactive,inactive,,inactive,inactive
CO[Si](CCCNCCNCCN)(OC)OC,inactive,inactive,inactive,inactive,inactive,inactive,inactive,inactive,inactive,inactive,inactive,inactive,inactive,inactive,inactive,inactive,inactive,inactive,,inactive
